Test [1] in a line: NCI Yeast Anticancer Drug Screen. Data for the rad50 strain (AID 155).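 Further: 0% = growth of vehicle-only cultures of the same strain.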 To be noted: S. cerevisiae rad50 strain growth inhibition, hits give high values. The method, boiled down: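 Inhibition values express reduced yeast growth in compound-treated cultures relative to vehicle-treated controls.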
Test [2] can be described thus: NCI Yeast Anticancer Drug Screen. Data for the mec2-1 strain (AID 157). To be noted: S. cerevisiae mec2-1 strain, hits give high values. The essentials: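 Yeast mec2-1 mutant treated with compound. Readout: growth inhibition vs vehicle controls.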
Test [3] can be described thus: NCI Yeast Anticancer Drug Screen. Data for the sgs1 mgt1 strain (AID 161).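 Further: 0% = growth of cultures given vehicle only.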 To be noted: S. cerevisiae sgs1 mgt1 strain, hits give high values. The method, boiled down:
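Mutant yeast exposed to compound; growth scored against vehicle-only wells.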

Test [4] in a line: NCI Yeast Anticancer Drug Screen. Data for the cln2 rad14 strain (AID 165).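 Further: 0% = growth equal to vehicle treated cultures.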 Particulars: S. cerevisiae cln2 rad14 strain, hits give high values. The method, boiled down:
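cln2 rad14 yeast strain; compound exposure; growth inhibition read vs vehicle controls.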

Test [5] can be described thus: NCI Yeast Anticancer Drug Screen. Data for the bub3 strain (AID 167). To be noted: S. cerevisiae bub3 mutant strain, hits give high values. The essentials: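 Steps: expose the mutant yeast strain to compound; grow alongside vehicle-treated cultures; measure growth; express inhibition against the vehicle cultures.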
A short description of test [6]: NCI Yeast Anticancer Drug Screen. Data for the mlh1 rad18 strain (AID 175). Particulars: S. cerevisiae mlh1 rad18 strain growth inhibition, hits give high values. The method, boiled down: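 Yeast w/ defined DNA-repair lesions; compound exposure; growth vs vehicle controls → % inhibition.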
Where [7] appears, read: at 5.0 µM (retest, dose inferred, filed as 0.5).
Where [8] appears, read: at 50.0 µM (retest, dose inferred, filed as 5.0).

SMILES strings stand for the structures. This is part of a sample that, as a whole, favours compounds with a hit. Of some 79,000 tested, about 15% had one in any assay. Unmarked numbers belong to inactive results. Calls of active or inactive are those of the source. No stated cut-off is given here; in the data, active means growth inhibition above about 70%; inactive means the rest.

For the molecule `C[n+]1c(-c2ccc(/C=N\NC(=O)c3cccc(C(=O)N/N=C/c4ccc(-c5cn6ccccc6[n+]5C)cc4)c3)cc2)cn2ccccc21`, the growth inhibition in test [1] (setting [7]) was -14%; in test [1] (setting [8]), 99% (active); in test [1] (at 50.0 µM) it was 98% (active); in test [2] (setting [7]), 27%; in test [2] (setting [8]), 99% (active); in test [2] (at 50.0 µM) it was 98.5% (active). The growth inhibition in test [3] (setting [7]) is 0%; in test [3] (setting [8]), 99% (active); in test [3] (at 50.0 µM) it was 98.2% (active); in test [4] (setting [7]) it was -4%; in test [4] (setting [8]) it was 99% (active); in test [4] (at 50.0 µM) it was 97.7% (active). Also, the growth inhibition in test [5] (setting [7]) was 15%; in test [5] (setting [8]), 99% (active); in test [5] (at 50.0 µM) it was 98% (active); in test [6] (setting [7]) it was -14%; in test [6] (setting [8]) it was 99% (active); in test [6] (at 50.0 µM), 98.5% (active).
On to `O=C1OC2(c3ccc(O)cc3Oc3cc(O)ccc32)c2c1c(-c1ccccc1)c(-c1ccccc1)c(-c1ccccc1)c2-c1ccccc1`, for which the growth inhibition was 26% in test [1] (setting [7]); 83% (active) in test [1] (setting [8]); 76.7% (active) in test [1] (at 50.0 µM); 13% in test [2] (setting [7]); 52% in test [2] (setting [8]); 36.6% in test [2] (at 50.0 µM). Further, the growth inhibition in test [3] (setting [7]) was 14%; in test [3] (setting [8]), 50%; in test [3] (at 50.0 µM), 39.9%; in test [4] (setting [7]), -10%; in test [4] (setting [8]), 34%; in test [4] (at 50.0 µM), -14.4%. In addition, the growth inhibition in test [5] (setting [7]) was -1%; in test [5] (setting [8]) it was 59%; in test [5] (at 50.0 µM), 50.9%; in test [6] (setting [7]) it was 6%; in test [6] (setting [8]), 73% (active); in test [6] (at 50.0 µM), 62.8%.
For the molecule `O=S(=O)(Nc1ccc(-c2ccc(Cl)cc2)cc1)c1ccccc1`, the growth inhibition in test [1] (setting [7]) is 68%; in test [1] (setting [8]), 97% (active); in test [1] (at 50.0 µM), 92.5% (active); in test [2] (setting [7]), 58%; in test [2] (setting [8]), 99% (active); in test [2] (at 50.0 µM), 93.2% (active). The growth inhibition is 75% (active) in test [3] (setting [7]); -21% in test [3] (setting [8]); 97.8% (active) in test [3] (at 50.0 µM); 19% in test [4] (setting [7]); 90% (active) in test [4] (setting [8]); 92.3% (active) in test [4] (at 50.0 µM). Further, the growth inhibition in test [5] (setting [7]) is 38%; in test [5] (setting [8]) it was 98% (active); in test [5] (at 50.0 µM), 95.8% (active); in test [6] (setting [7]) it was 95% (active); in test [6] (setting [8]), 98% (active); in test [6] (at 50.0 µM) it was 95% (active).
In the case of `O=C1CSC(c2c[nH]c3ccccc23)N1c1cccc(Cl)c1` (stereo not given), the growth inhibition in test [1] (setting [7]) is 10%; in test [1] (setting [8]), 93% (active); in test [1] (at 50.0 µM), 85.8% (active); in test [2] (setting [7]) it was 8%; in test [2] (setting [8]), 97% (active); in test [2] (at 50.0 µM), 87.7% (active). For the same molecule, the growth inhibition in test [3] (setting [7]) was 16%; in test [3] (setting [8]) it was 87% (active); in test [3] (at 50.0 µM), 87.3% (active); in test [4] (setting [7]) it was 6%; in test [4] (setting [8]), 95% (active); in test [4] (at 50.0 µM), 87% (active). Moreover, the growth inhibition in test [5] (setting [7]) is 16%; in test [5] (setting [8]) it was 97% (active); in test [5] (at 50.0 µM), 88.5% (active); in test [6] (setting [7]), -5%; in test [6] (setting [8]) it was 97% (active); in test [6] (at 50.0 µM), 84.5% (active).
As to `O=C(OCC1CCCO1)N(c1ccccc1)c1ccccc1` (stereo not given), the growth inhibition in test [1] (setting [7]) was 12%; in test [1] (setting [8]), -5%; in test [1] (at 50.0 µM), 23.1%; in test [2] (setting [7]), 15%; in test [2] (setting [8]), 21%; in test [2] (at 50.0 µM) it was 24.3%. For the same molecule, the growth inhibition in test [3] (setting [7]) was 18%; in test [3] (setting [8]) it was 20%; in test [3] (at 50.0 µM), 46.9%; in test [4] (setting [7]) it was 30%; in test [4] (setting [8]) it was 21%; in test [4] (at 50.0 µM), -11.4%. In addition, the growth inhibition in test [5] (setting [7]) was 0%; in test [5] (setting [8]) it was 16%; in test [5] (at 50.0 µM), 2%; in test [6] (setting [7]), 16%; in test [6] (setting [8]), 40%; in test [6] (at 50.0 µM), 37.7%.
On to `CCN(CC)C(=S)N=Nc1c(O)[nH]c2ccccc12`, for which the growth inhibition in test [1] (setting [7]) is 80% (active); in test [1] (setting [8]), 99% (active); in test [1] (at 50.0 µM), 82.5% (active); in test [2] (setting [7]), 76% (active); in test [2] (setting [8]) it was 99% (active); in test [2] (at 50.0 µM) it was 87.2% (active). The growth inhibition in test [3] (setting [7]) was 81% (active); in test [3] (setting [8]), 99% (active); in test [3] (at 50.0 µM) it was 89.3% (active); in test [4] (setting [7]), 85% (active); in test [4] (setting [8]) it was 90% (active); in test [4] (at 50.0 µM) it was 89.8% (active). For the same molecule, the growth inhibition was 76% (active) in test [5] (setting [7]); 99% (active) in test [5] (setting [8]); 91% (active) in test [5] (at 50.0 µM); 82% (active) in test [6] (setting [7]); 99% (active) in test [6] (setting [8]); 92% (active) in test [6] (at 50.0 µM).
`Clc1nssc1=Nc1nonc1-c1ccccc1`: the growth inhibition in test [1] (setting [7]) is 59%; in test [1] (setting [8]) it was 99% (active); in test [1] (at 50.0 µM) it was 88.7% (active); in test [2] (setting [7]) it was 64%; in test [2] (setting [8]), 100% (active); in test [2] (at 50.0 µM), 91.2% (active). In addition, the growth inhibition in test [3] (setting [7]) is 86% (active); in test [3] (setting [8]), 100% (active); in test [3] (at 50.0 µM), 79.9% (active); in test [4] (setting [7]), 68%; in test [4] (setting [8]), 96% (active); in test [4] (at 50.0 µM), 48.6%. The growth inhibition in test [5] (setting [7]) was 97% (active); in test [5] (setting [8]), 99% (active); in test [5] (at 50.0 µM), 79.7% (active); in test [6] (setting [7]), 49%; in test [6] (setting [8]), 98% (active); in test [6] (at 50.0 µM) it was 92.2% (active).
For the molecule `CC(=O)OCc1cc(=O)n(C)c2c3c4c(cc12)c(C)cc(=O)n4CO3`, the growth inhibition in test [1] (setting [7]) was 87% (active); in test [1] (setting [8]), 99% (active); in test [1] (at 50.0 µM) it was 85.6% (active); in test [2] (setting [7]) it was 69%; in test [2] (setting [8]), 99% (active); in test [2] (at 50.0 µM), 88.5% (active). Further, the growth inhibition in test [3] (setting [7]) is 83% (active); in test [3] (setting [8]) it was 99% (active); in test [3] (at 50.0 µM), 91.2% (active); in test [4] (setting [7]), 79% (active); in test [4] (setting [8]), 97% (active); in test [4] (at 50.0 µM), 87.4% (active). In addition, the growth inhibition was 86% (active) in test [5] (setting [7]); 97% (active) in test [5] (setting [8]); 83.8% (active) in test [5] (at 50.0 µM); 91% (active) in test [6] (setting [7]); 99% (active) in test [6] (setting [8]); 89.9% (active) in test [6] (at 50.0 µM).
As for `Cc1cccc(C)c1O`, the growth inhibition was 17% in test [1] (setting [7]); 99% (active) in test [1] (setting [8]); 99% (active) in test [1] (at 50.0 µM); -1% in test [2] (setting [7]); 99% (active) in test [2] (setting [8]); 98.5% (active) in test [2] (at 50.0 µM). For the same molecule, the growth inhibition in test [3] (setting [7]) is 0%; in test [3] (setting [8]), 98% (active); in test [3] (at 50.0 µM), 98.8% (active); in test [4] (setting [7]), -9%; in test [4] (setting [8]), 98% (active); in test [4] (at 50.0 µM) it was 97.8% (active). The growth inhibition in test [5] (setting [7]) is 3%; in test [5] (setting [8]) it was 91% (active); in test [5] (at 50.0 µM), 98.5% (active); in test [6] (setting [7]), 5%; in test [6] (setting [8]), 99% (active); in test [6] (at 50.0 µM) it was 99.5% (active).
As for `O=[N+]([O-])c1ccc2c(Nc3ccccc3-c3ccccc3Nc3c4ccccc4nc4cc([N+](=O)[O-])ccc34)c3ccccc3nc2c1`, the growth inhibition in test [1] (setting [7]) was 29%; in test [1] (setting [8]), 96% (active); in test [1] (at 50.0 µM), 90.9% (active); in test [2] (setting [7]), 22%; in test [2] (setting [8]) it was 98% (active); in test [2] (at 50.0 µM), 90% (active). The growth inhibition in test [3] (setting [7]) was 18%; in test [3] (setting [8]) it was 98% (active); in test [3] (at 50.0 µM) it was 91% (active); in test [4] (setting [7]), 30%; in test [4] (setting [8]), 98% (active); in test [4] (at 50.0 µM), 90.8% (active). Besides, the growth inhibition in test [5] (setting [7]) was 27%; in test [5] (setting [8]) it was 98% (active); in test [5] (at 50.0 µM) it was 87.4% (active); in test [6] (setting [7]), 38%; in test [6] (setting [8]), 96% (active); in test [6] (at 50.0 µM), 88.9% (active).

For the origin of these results see PubChem BioAssay (NCI).
